# Test results: PubChem BioAssay (EPA / NIEHS)
# Results filed as inconclusive are left out. Activity calls are given as the source filed them. Rule for the calls: active = hit-call score of the fitted dose curve at least 0.9, where 1 is the maximum; inconclusive = response in the unintended direction; inactive = score below 0.9.
# How the values were obtained:
# [1] = target: Estrogen receptor (Homo sapiens) + Estrogen receptor beta (Homo sapiens) (UniProt P03372+Q92731); assay: OT_ER_ERaERb_1440: Odyssey Thera (OT) 24-hour HEK293T Protein-Complementation Assay for Estrogen Receptor-alpha/-beta Homodimer (AID 2283356);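 note: heteromer of ER alpha and ER beta binding domains; hits raise reporter fluorescence and both agonists and antagonists give an increase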
# How it was run: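 HEK293T cells stably expressing a PCA pair of ERα LBD (aa 310-547) and ERβ LBD (aa 263-489) were dosed for 24 h. Fluorescence intensity increase versus DMSO vehicle was fitted as gain-of-signal.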
# [2] = target: Estrogen receptor beta (Homo sapiens) (UniProt Q92731); assay: OT_ER_ERbERb_0480: Odyssey Thera (OT) 8-hour HEK293T Protein-Complementation Assay for Estrogen Receptor-beta/-beta Homodimer (AID 2283357);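 note: active means signal gain over DMSO baseline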
# How it was run: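 ER-beta LBD homodimer PCA stably expressed in HEK293T; 8 h compound exposure, then formaldehyde fixation and Draq5 staining. Gain in nuclear/cytoplasmic fluorescence intensity versus DMSO vehicle, read on laser scanning cytometer.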
# [3] = target: Nuclear receptor subfamily 1 group I member 2 (Homo sapiens) (UniProt O75469); assay: NVS_NR_hPXR: NovaScreen (NVS) Nuclear Receptor Binding Assay for human Pregnane X Receptor (PXR) (AID 2283365);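 note: a drop in FRET signal versus DMSO baseline means the compound binds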
# How it was run: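 Cell-free binding assay with extracted human PXR protein, read by TR-FRET 2 h after dosing; loss of signal relative to DMSO baseline indicates binding. Primary screen at 25 uM in duplicate, actives retested in concentration series.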
# [4] = target: Peroxisome proliferator-activated receptor gamma (Homo sapiens) (UniProt P37231); assay: NVS_NR_hPPARg: NovaScreen (NVS) Nuclear Receptor Binding Assay for human Peroxisome Proliferator-activated Receptor gamma (PPARg) (AID 2283370)
# How it was run: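 Cell-free binding to extracted PPARg protein, read by fluorescence polarization 2 h after dosing; loss of signal relative to DMSO baseline marks displacement. Primary screen in duplicate at 25 uM, actives retested in concentration series.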
# [5] = target: human Peroxisome Proliferator-activated Receptor alpha (PPARa), PPARA (gene 5465) (UniProt Q07869); assay: NVS_NR_hPPARa: NovaScreen (NVS) Nuclear Receptor Binding Assay for human Peroxisome Proliferator-activated Receptor alpha (PPARa) (AID 2283359);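 note: activity means loss of TR-FRET signal versus DMSO baseline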
# How it was run: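 Loss of TR-FRET binding signal relative to DMSO was measured 1 h after chemical addition to extracted receptor protein. Chemicals were first tested in duplicate at 25 uM, and actives were followed up in concentration series.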
# [6] = target: human Thyroid Receptor Alpha (TRa), THRA (gene 7067) (UniProt P10827); assay: NVS_NR_hTRa_Antagonist: NovaScreen (NVS) Nuclear Receptor Binding Assay for human Thyroid Receptor Alpha Antagonism (TRa) (AID 2283362);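 note: activity is loss of signal relative to DMSO baseline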
# How it was run: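 Cell-free binding assay on extracted receptor protein, read 1 h after chemical dosing by AlphaLISA chemiluminescence; loss of signal relative to DMSO baseline marks antagonism. Primary screen ran in duplicate at 25 uM, with concentration series for actives.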
# [7] = target: Retinoic acid receptor alpha (Homo sapiens) (UniProt P10276); assay: NVS_NR_hRAR_Antagonist: NovaScreen (NVS) Nuclear Receptor Binding Assay for human Retinoic Acid Alpha Receptor Antagonism (RAR) (AID 2283358)
# How it was run: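 RARalpha antagonism was read by TR-FRET as loss of binding signal versus DMSO, 2 h after chemical addition, in a biochemical format. Single-concentration duplicates (25 uM) were run first, and actives were retested in concentration series.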
# [8] = target: Glucocorticoid receptor (Homo sapiens) (UniProt P04150); assay: NVS_NR_hGR: NovaScreen (NVS) Nuclear Receptor Binding Assay for human Glucocorticoid Receptor (GR) (AID 2283363);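 for AC50: activity is loss of specific radioligand binding signal relative to DMSO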
# How it was run: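 Compounds first tested in duplicate at 25 uM, actives followed up in concentration series. Binding to extracted GR protein measured as competitive radioligand displacement, filter scintillation read 16 h post-dosing, normalised to DMSO.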
# [9] = target: Retinoic acid receptor alpha (Homo sapiens) (UniProt P10276); assay: NVS_NR_hRARa_Agonist: NovaScreen (NVS) Nuclear Receptor Binding Assay for human Retinoic Acid Alpha Receptor Agonism (RAR) (AID 2283361)
# How it was run: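 Agonist-mode TR-FRET binding format using extracted protein, measured at 2 h post-dosing. Initial duplicate single-point screen at 25 uM preceded concentration series for actives; activity was normalized to DMSO baseline.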
# [10] = target: guinea pig Sigma Receptor, Non-selective Binding, SIGMAR1 (gene 100135589) (UniProt Q60492); assay: NVS_OR_gSIGMA_NonSelective: NovaScreen (NVS) Nuclear Receptor Binding Assay for guinea pig Sigma Receptor, Non-selective Binding (AID 2283367)
# How it was run: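 Guinea pig brain membrane sigma sites were labelled with a radioligand, and bound radioactivity was counted after filtration 1 h post-dose. Compounds were screened at 25 uM in duplicate, then retested as concentration series when active.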
# PGR (gene 5241) = PGR (gene 5241) (UniProt P06401); assay: NVS_NR_hPR: NovaScreen (NVS) Nuclear Receptor Binding Assay for human Progestron Receptor (PR) (AID 2283360);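 note: active means loss of bound radioligand signal versus DMSO baseline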
# How it was run: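 T47D-derived receptor preparation, cell-free, with tritiated or iodinated radioligand displacement measured by scintillation 18 h post-dosing. Single 25 uM duplicate screen, then concentration series; signal loss relative to DMSO.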
# [11] = target: human Adenosine Transporter (Adot), SLC29A1 (gene 2030) (UniProt Q99808); assay: NVS_TR_hAdoT: NovaScreen (NVS) Transporter Assay for human Adenosine Transporter (Adot) (AID 2283368)
# How it was run: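 Binding displacement on U937 extracted protein, read 1 h post-dose by filtration and scintillation counting. Primary duplicate test at 25 uM, then singleton concentration series with 50 uM top; DMSO baseline.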
# [12] = target: rat Serotonin Transporter (SERT), Slc6a4 (gene 25553) (UniProt P31652); assay: NVS_TR_rSERT: NovaScreen (NVS) Transporter Assay for rat Serotonin Transporter (SERT) (AID 2283375)
# How it was run: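 Rat forebrain membranes were incubated with test chemical for 1 hour; radioligand binding to SERT was measured by filter-based scintillation counting. Primary screen ran in duplicate at 25 uM, with actives followed up in concentration series; DMSO served as negative control.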
# Estrogen receptor (Homo sapiens) + Estrogen receptor beta (Homo sapiens), sequence (P03372 whole entry, looked up, the tested form may be a part): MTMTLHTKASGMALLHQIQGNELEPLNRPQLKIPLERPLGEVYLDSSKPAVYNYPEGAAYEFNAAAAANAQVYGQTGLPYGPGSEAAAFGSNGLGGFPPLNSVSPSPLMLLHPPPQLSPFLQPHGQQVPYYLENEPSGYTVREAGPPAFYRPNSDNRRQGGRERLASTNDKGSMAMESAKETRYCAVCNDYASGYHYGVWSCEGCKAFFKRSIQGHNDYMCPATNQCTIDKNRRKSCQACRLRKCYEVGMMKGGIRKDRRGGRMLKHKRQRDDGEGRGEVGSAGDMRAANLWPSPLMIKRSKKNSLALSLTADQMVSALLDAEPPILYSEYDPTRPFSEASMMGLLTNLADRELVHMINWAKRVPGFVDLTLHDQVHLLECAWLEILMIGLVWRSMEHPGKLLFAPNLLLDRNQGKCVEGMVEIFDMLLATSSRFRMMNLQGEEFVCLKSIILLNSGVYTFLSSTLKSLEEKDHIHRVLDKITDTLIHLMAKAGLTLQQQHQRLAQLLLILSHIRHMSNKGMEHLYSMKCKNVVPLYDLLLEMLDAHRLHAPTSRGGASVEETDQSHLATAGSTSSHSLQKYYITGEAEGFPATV
# Estrogen receptor (Homo sapiens) + Estrogen receptor beta (Homo sapiens), sequence (Q92731 whole entry, looked up, the tested form may be a part): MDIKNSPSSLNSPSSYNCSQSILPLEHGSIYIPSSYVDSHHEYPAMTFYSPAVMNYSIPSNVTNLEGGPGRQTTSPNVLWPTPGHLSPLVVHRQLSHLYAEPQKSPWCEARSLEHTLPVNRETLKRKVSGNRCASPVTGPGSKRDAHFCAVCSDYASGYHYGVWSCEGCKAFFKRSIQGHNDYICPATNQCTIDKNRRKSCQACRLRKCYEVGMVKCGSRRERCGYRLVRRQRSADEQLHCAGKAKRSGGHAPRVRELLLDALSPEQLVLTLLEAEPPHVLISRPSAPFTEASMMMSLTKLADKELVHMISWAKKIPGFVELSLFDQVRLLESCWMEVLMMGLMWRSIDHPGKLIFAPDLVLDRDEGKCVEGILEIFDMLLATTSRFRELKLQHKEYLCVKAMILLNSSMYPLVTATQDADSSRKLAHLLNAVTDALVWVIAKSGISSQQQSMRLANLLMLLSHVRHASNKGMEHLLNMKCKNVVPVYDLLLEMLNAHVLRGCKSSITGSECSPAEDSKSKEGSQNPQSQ
# Glucocorticoid receptor (Homo sapiens), sequence (P04150 whole entry, looked up): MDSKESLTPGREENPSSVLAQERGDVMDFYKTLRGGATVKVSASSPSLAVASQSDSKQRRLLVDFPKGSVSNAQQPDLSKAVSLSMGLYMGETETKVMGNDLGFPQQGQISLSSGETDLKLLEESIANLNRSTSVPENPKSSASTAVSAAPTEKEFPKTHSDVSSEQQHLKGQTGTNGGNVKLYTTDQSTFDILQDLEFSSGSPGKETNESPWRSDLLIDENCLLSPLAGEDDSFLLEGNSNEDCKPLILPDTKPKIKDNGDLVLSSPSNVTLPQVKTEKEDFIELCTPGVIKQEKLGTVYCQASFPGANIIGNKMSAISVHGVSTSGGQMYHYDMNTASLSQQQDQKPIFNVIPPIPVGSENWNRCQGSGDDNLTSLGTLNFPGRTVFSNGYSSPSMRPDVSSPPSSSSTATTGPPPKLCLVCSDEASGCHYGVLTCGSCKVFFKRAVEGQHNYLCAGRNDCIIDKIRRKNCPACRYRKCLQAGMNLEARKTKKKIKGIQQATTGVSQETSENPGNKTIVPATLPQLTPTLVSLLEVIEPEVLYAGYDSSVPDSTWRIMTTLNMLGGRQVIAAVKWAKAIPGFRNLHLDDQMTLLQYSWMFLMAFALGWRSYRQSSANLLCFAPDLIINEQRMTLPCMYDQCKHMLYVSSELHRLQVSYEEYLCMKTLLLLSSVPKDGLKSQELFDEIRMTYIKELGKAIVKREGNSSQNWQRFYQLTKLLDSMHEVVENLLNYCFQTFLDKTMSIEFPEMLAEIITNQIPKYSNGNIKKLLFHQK
# Peroxisome proliferator-activated receptor gamma (Homo sapiens), sequence (P37231 whole entry, looked up): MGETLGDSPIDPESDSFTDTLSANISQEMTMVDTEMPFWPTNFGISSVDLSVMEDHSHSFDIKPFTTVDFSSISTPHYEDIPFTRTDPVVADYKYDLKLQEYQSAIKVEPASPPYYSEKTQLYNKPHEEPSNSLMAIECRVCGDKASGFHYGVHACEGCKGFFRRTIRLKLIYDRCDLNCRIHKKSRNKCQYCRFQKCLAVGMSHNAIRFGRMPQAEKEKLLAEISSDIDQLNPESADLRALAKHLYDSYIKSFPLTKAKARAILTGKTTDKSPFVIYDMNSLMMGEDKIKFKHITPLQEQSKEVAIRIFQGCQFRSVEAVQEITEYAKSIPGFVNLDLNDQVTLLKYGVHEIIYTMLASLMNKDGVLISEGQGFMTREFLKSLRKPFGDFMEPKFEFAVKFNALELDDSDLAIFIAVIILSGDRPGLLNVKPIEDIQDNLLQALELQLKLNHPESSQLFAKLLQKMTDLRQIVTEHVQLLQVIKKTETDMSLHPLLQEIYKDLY
# Estrogen receptor beta (Homo sapiens), sequence (Q92731 whole entry, looked up, the tested form may be a part): as the sequence (Q92731 whole entry, looked up, the tested form may be a part) above
# human Thyroid Receptor Alpha (TRa), THRA (gene 7067), sequence (P10827 whole entry, looked up): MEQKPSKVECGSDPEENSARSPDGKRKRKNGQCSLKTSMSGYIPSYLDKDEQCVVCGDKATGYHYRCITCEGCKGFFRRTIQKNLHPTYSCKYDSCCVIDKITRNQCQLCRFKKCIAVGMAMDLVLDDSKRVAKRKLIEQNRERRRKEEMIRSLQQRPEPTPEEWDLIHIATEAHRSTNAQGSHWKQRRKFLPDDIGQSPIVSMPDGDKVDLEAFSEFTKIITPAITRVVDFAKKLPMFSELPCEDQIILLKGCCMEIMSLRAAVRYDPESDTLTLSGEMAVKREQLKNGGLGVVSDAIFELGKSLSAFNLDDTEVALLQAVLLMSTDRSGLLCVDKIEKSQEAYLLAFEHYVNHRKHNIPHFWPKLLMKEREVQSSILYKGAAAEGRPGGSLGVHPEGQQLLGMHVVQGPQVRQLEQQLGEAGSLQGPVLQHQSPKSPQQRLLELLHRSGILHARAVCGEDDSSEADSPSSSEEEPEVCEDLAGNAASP
# human Peroxisome Proliferator-activated Receptor alpha (PPARa), PPARA (gene 5465), sequence (Q07869 whole entry, looked up): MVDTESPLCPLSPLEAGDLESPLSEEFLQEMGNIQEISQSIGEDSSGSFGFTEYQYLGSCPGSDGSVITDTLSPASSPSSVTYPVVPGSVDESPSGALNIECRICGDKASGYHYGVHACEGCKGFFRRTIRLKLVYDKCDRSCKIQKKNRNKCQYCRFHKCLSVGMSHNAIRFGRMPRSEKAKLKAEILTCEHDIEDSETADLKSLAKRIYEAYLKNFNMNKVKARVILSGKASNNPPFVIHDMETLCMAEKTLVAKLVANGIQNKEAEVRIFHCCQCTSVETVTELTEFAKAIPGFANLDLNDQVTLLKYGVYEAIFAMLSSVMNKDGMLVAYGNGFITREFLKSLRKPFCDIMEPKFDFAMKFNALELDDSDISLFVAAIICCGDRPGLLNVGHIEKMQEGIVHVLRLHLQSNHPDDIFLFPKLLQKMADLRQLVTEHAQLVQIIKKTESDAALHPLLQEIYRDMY
# Retinoic acid receptor alpha (Homo sapiens), sequence (P10276 whole entry, looked up): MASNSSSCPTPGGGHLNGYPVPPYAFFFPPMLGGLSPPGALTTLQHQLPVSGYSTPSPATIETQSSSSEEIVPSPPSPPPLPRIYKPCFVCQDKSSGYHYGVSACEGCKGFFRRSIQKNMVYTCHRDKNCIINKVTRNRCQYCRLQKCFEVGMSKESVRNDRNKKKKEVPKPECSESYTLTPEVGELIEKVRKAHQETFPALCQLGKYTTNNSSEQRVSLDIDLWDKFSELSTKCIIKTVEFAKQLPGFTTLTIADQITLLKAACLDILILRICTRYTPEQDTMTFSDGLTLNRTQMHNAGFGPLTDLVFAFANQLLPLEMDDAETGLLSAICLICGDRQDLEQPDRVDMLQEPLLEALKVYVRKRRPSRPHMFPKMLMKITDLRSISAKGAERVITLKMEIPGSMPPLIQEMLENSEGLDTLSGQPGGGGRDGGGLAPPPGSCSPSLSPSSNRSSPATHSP
# Nuclear receptor subfamily 1 group I member 2 (Homo sapiens), sequence (O75469 whole entry, looked up): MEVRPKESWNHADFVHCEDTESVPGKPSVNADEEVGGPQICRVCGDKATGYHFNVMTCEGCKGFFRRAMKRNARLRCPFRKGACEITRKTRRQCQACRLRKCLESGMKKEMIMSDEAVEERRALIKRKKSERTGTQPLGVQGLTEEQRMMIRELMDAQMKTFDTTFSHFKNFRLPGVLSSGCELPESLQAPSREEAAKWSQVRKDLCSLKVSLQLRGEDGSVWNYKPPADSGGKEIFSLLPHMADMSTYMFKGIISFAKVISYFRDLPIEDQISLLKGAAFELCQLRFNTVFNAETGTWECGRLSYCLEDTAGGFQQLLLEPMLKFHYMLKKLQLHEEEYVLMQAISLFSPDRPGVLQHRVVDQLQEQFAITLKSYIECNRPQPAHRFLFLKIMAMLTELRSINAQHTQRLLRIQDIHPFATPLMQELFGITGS
smiles,measurement,setting,value
CCNC(=S)NCC,outcome,[1],inactive
same,outcome,[2],inactive
same,outcome,[3],inactive
O=C(O)CS,outcome,[1],inactive
same,outcome,[2],inactive
same,outcome,[4],inactive
CCCCN(CCCC)CCCCCCN(CCCC)CCCC,outcome,[1],inactive
same,outcome,[2],inactive
same,outcome,[5],inactive
CC(=O)c1ccc(O)cc1,outcome,[1],inactive
same,outcome,[2],inactive
CC(=O)Nc1cc(S(=O)(=O)O)cc2cc(S(=O)(=O)O)c(N=Nc3ccccc3)c(O)c12,outcome,[1],inactive
same,outcome,[2],inactive
same,AC50,[6],9.8 µM (active)
same,outcome,[4],inactive
CCCCCCCCOC(=O)c1ccc(O)cc1,AC50,[1],24 µM (active)
same,AC50,[2],8.39 µM (active)
same,outcome,[7],inactive
same,outcome,[8],inactive
CCCCCCCCCCCCS,outcome,[1],inactive
same,outcome,[2],inactive
same,outcome,[3],inactive
same,outcome,[4],inactive
CC(=O)c1ccc2ccccc2c1,AC50,[1],31.6 µM (active)
same,outcome,[2],inactive
same,outcome,[5],inactive
COC(=O)c1ccc(C(=O)OC)cc1,outcome,[1],inactive
same,outcome,[2],inactive
C=CCCCCCCCCC(=O)OCC,outcome,[1],inactive
same,outcome,[2],inactive
CCC(C)C1CCCCC1=O (centres undefined),outcome,[1],inactive
same,outcome,[2],inactive
O=S(=O)(O)c1cc(S(=O)(=O)O)c2c(N=Nc3ccccc3)c(O)ccc2c1,outcome,[1],inactive
same,outcome,[2],inactive
same,outcome,[6],inactive
CCC(C)(CCCC(C)C)OC(C)=O (centres undefined),outcome,[1],inactive
same,outcome,[2],inactive
same,outcome,[3],inactive
CCCCC(CC)COCCO (centres undefined),outcome,[1],inactive
same,outcome,[2],inactive
same,outcome,[5],inactive
same,outcome,[6],inactive
CCCCCC1CCC(=O)O1 (centres undefined),outcome,[1],inactive
same,outcome,[2],inactive
same,outcome,[3],inactive
same,outcome,[4],inactive
[Na+],outcome,[1],inactive
same,outcome,[2],inactive
CC(=O)OC/C=C(C)/C=C/C=C(C)/C=C/C1=C(C)CCCC1(C)C,outcome,[1],inactive
same,outcome,[2],inactive
same,AC50,[3],2.21 µM (active)
CCCCCC(=O)O[C@]1(C(C)=O)CC[C@H]2[C@@H]3CCC4=CC(=O)CC[C@]4(C)[C@H]3CC[C@@]21C,AC50,[1],4.65 µM (active)
same,outcome,[2],inactive
same,AC50,[8],18.7 nM (active)
same,outcome,[3],inactive
CCCCCCC(C)O (centres undefined),outcome,[1],inactive
same,outcome,[2],inactive
CCCCCCCCOS(=O)(=O)O,outcome,[1],inactive
same,outcome,[2],inactive
same,outcome,[4],inactive
CCCCC/C=C\C=C\C(=O)OCC,outcome,[1],inactive
same,outcome,[2],inactive
same,AC50,[3],9.24 µM (active)
c1ccc2scnc2c1,outcome,[1],inactive
same,outcome,[2],inactive
same,outcome,[3],inactive
CCOCC(C)O (centres undefined),outcome,[1],inactive
same,outcome,[2],inactive
CN1CCc2cccc3c2[C@H]1Cc1ccc(O)c(O)c1-3,AC50,[1],4.59 µM (active)
same,outcome,[2],inactive
same,AC50,[5],279 nM (active)
same,outcome,[8],inactive
same,AC50,[3],0.26 µM (active)
same,outcome,[4],inactive
CCCCCCCCCCCCN1CCOCC1,AC50,[1],68 µM (active)
same,outcome,[2],inactive
same,outcome,[6],inactive
same,outcome,[3],inactive
same,outcome,[4],inactive
CCCCCCCC(=O)N(C)C,outcome,[1],inactive
same,outcome,[2],inactive
OCC=Cc1ccccc1,outcome,[1],inactive
same,outcome,[2],inactive
CCC(C)(C)C1CCC(OC)CC1 (centres undefined),outcome,[1],inactive
same,outcome,[2],inactive
same,outcome,[3],inactive
CCCCCCCCCOS(=O)(=O)O,outcome,[1],inactive
same,outcome,[2],inactive
CC(C)(C)c1ccc(S)cc1,outcome,[1],inactive
same,outcome,[2],inactive
same,outcome,[4],inactive
CCCCOCCOCCOCCO,outcome,[1],inactive
same,outcome,[2],inactive
C1CCCNCC1,outcome,[1],inactive
same,outcome,[2],inactive
same,outcome,[5],inactive
same,outcome,[4],inactive
CCCO,outcome,[1],inactive
same,outcome,[2],inactive
CC(=O)OC(C)(C)C,outcome,[1],inactive
same,outcome,[2],inactive
CC(=O)C1=C(C)[C@@H]2C[C@@]3(C1)[C@H](C)CC[C@H]3C2(C)C,AC50,[1],58.1 µM (active)
same,AC50,[2],12.8 µM (active)
same,outcome,[5],inactive
CC/C(=C(\c1ccccc1)c1ccc(OCCN(C)C)cc1)c1ccccc1,outcome,[7],inactive
same,outcome,[9],inactive
same,AC50,[10],491 nM (active)
CCCCCCCCCCCCOCCOS(=O)(=O)O,AC50,[7],16.2 µM (active)
CC(CO)(CO)[N+](=O)[O-],outcome,PGR (gene 5241),inactive
C=C1CC[C@H]2O[C@]2(C)CC[C@@H]2[C@@H]1CC2(C)C,outcome,PGR (gene 5241),inactive
O=C(c1ccc(OCCN2CCCCC2)cc1)c1c(-c2ccc(O)cc2)sc2cc(O)ccc12,AC50,[10],4670 nM (active)
same,AC50,[11],14.6 µM (active)
same,AC50,[12],9.25 µM (active)
CC(C)Cc1ccccc1,outcome,[12],inactive
